Most compounds without a hit are left out; they make up all but 0.94% or so of the library.
MazF activator: increases E. coli MazEF RNase cleavage of RNA; P0AE70; AID 504720; hit rate 0.32% among 350,000; activation, % at 20 µM; FAM/BHQ RNA-DNA oligo cleavage fluorescence, 5 h; in the data active = activation above about 50%
Target sequence (P0AE70 whole entry, looked up): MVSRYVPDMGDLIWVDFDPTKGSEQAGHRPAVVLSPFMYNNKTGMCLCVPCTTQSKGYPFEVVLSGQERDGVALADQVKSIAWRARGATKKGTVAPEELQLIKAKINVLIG
Mtb hypoxia rep: inhibitors of hypoxia-regulated fluorescent reporter in Mycobacterium tuberculosis; M. tuberculosis hypoxia-regulated fluorescent reporter, fluorescence; fluorescence inhibition, % (concentration not given with the values); hit rate 0.1% among 300,000; AID 1159583; in the data active = fluorescence inhibition mostly above about 23%, no sharp cut-off; inactive = mostly below about 17%
SSB-PriA inh: inhibitors of Klebsiella pneumoniae PriA binding to SSB C-terminal tail; inhibition, % at 33 µM; hit rate 0.6% among 430,000; AlphaScreen SSBct-PriA binding, biotinylated peptide; AID 1272365; in the data active = inhibition mostly above about 37%, no sharp cut-off; inactive = mostly below about 20%
Vc quorum ag: induces V. cholerae light production without autoinducers. activation, % at 18.7 µM. hit rate 0.16% among 350,000. V. cholerae BH1578 lux reporter, luminescence, 6 h; in the data active = activation mostly above about 9.7%, no sharp cut-off
A number is an active result; . = inactive; / = no result given; + = active, no number; ! = not active in a repeat.

SMILES | MazF activator | Mtb hypoxia rep | SSB-PriA inh | Vc quorum ag
CCN1/C(=C/c2ccc3cc(C)ccc3[n+]2CC)Sc2cc(C)c(C)cc21 | 70.8 | 39.9 | . | .
O=C(CSc1nccn1-c1ccc([N+](=O)[O-])cc1)Nc1ccc(Cl)c(Cl)c1 | / | / | 36 | /
OCCN1CCN(c2cc(-c3ccccc3)nc3c(-c4ccc(Cl)cc4)cnn23)CC1 | / | / | . | /
CCCCN1CC[C@@H]2C=CC[C@H](C(=O)OC)[C@@H]2C1=O | 80 | . | . | .
CCCCc1ccc(C(=O)O)nc1 | . | . | 87 | .
c1ccc2sc(NCCN3CCOCC3)nc2c1 | / | / | . | /
COc1ccc2nc(SCC(=O)N3CC(=O)Nc4ccccc43)c(C#N)cc2c1 | 58 | . | . | .
O=C1OC(Nc2cc(Br)cc3cccnc23)c2ccccc21 (stereo not drawn) | . | . | 74.0 | .
COc1cccc(CNC(=O)CC2CSc3nc(C(C)C)cc(=O)n32)c1 (stereo not drawn) | / | / | . | /
COc1ccc(OC)c(NC(=O)C(=O)NCC(=O)N2CCOC(c3ccccc3)C2)c1 (stereo not drawn) | / | / | . | /
CS(=O)(=O)c1ccc(NCCCSc2nnc(-c3cccs3)o2)c([N+](=O)[O-])c1 | / | / | . | /
COc1ccc(N=C2S/C(=C\c3cc(C)n(C)c3C)C(=O)N2C)cc1 | . | / | 39 | .
CCCN1CCCc2cc(CCNC(=O)C(=O)Nc3ccc(OC)c(OC)c3)ccc21 | / | / | . | /
O=C(Nc1nnc(C2=COCCO2)o1)c1cccc(C(F)(F)F)c1 | . | . | . | .
CC(C)OC(=O)/C(C#N)=C/c1ccc(-c2ccc(SC(F)F)cc2)o1 | 140 | / | . | .
COc1ccc2nc(C)cc(SCC(=O)O)c2c1 | . | . | . | .
CN1C(=O)C(C)(C)COc2cc(NC(=O)c3c(F)cccc3Cl)ccc21 | / | / | . | /
O=[N+]([O-])c1cc(Cl)cc(C=NNC(=S)Nc2ccc(S(=O)(=O)N3CCOCC3)cc2)c1O | / | . | 67 | /
COc1ccc(NC(=S)Nc2cccc3ccccc23)cc1OC | . | . | 43 | .
Cc1cc(CCNC(=O)c2cncc(Br)c2)on1 | / | / | . | /
CCCCn1c(N)c(N(CCOC)C(=O)c2oc3ccc(Br)cc3c2C)c(=O)[nH]c1=O | . | 25.8 | . | .
COc1ccc(N/C(C)=C/C(=S)Nc2ccccc2)cc1 | . | . | 42.8 | .
COc1ccc(C(=O)N2CCCCC2)cc1S(=O)(=O)Nc1cccc(C(=O)O)c1 | . | . | . | .
O=C(Cn1c(S(=O)(=O)Cc2ccccc2)nc2ccccc21)N1CCN(c2ccccc2)CC1 | / | / | 54.0 | /
N#Cc1nc(-c2ccccc2)oc1N1CCCCC1 | . | . | . | .
SMILES | MazF activator | Mtb hypoxia rep | SSB-PriA inh | Vc quorum ag
Cn1ccnc1SCC1CCN(S(=O)(=O)c2ccc(OC(F)(F)F)cc2)CC1 | / | / | . | /
Cc1cc(NC(=O)COc2ccccc2F)n(-c2nc3c(cnn3-c3cccc(C)c3C)c(=O)[nH]2)n1 | / | / | 43.0 | /
Fc1ccc2c(c1)C(c1ccc(N3CCOCC3)cc1)=NNC(c1cccs1)=N2 | . | . | 40 | .
CCCCC(=O)Nc1ccc(C(=O)Nc2ccc(OC)cc2[N+](=O)[O-])cc1 | 742.7 | . | . | .
O=[N+]([O-])c1ccc(C(=Nc2cccc3ccccc23)N2CCOCC2)cc1 | . | . | 48.5 | .
COC(=O)N1CCc2ccc(NC(=O)c3ccccc3Br)cc2C1 | / | / | . | /
Cc1cc(NC(=O)C(=O)NCC2CCN(c3nccnc3C#N)CC2)no1 | / | / | . | /
CC(C)Cc1nc2sc3c(c2c(=O)n1N)CC(C(C)C)OC3 (stereo not drawn) | . | . | . | .
COc1ccc(/C=N/NC(=O)CSc2nnc(CCCc3ccc(OC)c(C)c3)o2)cc1 | . | / | / | 33
Cc1cc(C)c(S(=O)(=O)N2CCCC2C(=O)O)c(C)c1 (stereo not drawn) | / | / | . | /
CC(NC(=S)Nc1ccc(OC(F)F)c(Cl)c1)C(C)(C)C (stereo not drawn) | . | 28 | . | .
O=C(C1=C(Nc2ccccc2)c2ccccc2S(=O)(=O)N1)c1ccccc1 | . | / | 42.0 | .
Cc1cccc(OCc2nc(-c3ccccn3)n[nH]2)c1 | . | / | 90.0 | .
c1ccc(-c2ccnc(-c3ccccn3)n2)nc1 | / | / | 146 | /
COc1ccc2oc(-c3csc(NC(=O)c4ccc([N+](=O)[O-])s4)n3)cc2c1 | / | / | . | /
COc1ccc(Cn2cnc3c4cc(F)ccc4n(CC(=O)Nc4ccccc4OC)c3c2=O)cc1 | / | / | . | /
CCS(=O)(=O)Nc1ccc(C2=NN(S(C)(=O)=O)[C@H](c3c(F)cccc3Cl)C2)cc1 | / | / | . | /
N#Cc1nc(-c2ccc(OCc3ccccc3)cc2)oc1NCc1cccnc1 | . | . | . | .
Cn1c(C(=O)NC2CCCCCC2)cc2c(=O)n(C)c3ccccc3c21 | . | / | . | .
N#Cc1nccnc1N1CCC(CNC(=O)Nc2c(F)cccc2F)CC1 | / | / | . | /
COc1ccc(C)c2sc(N(CCN(C)C)C(=O)c3ccc4ccccc4c3)nc12 | . | . | 43! | .
